# Experimental data as given in PubChem BioAssay (Tox21).
# Inconclusive results are not listed. Where a call stands in place of a potency, no number is given. Active and inactive are the calls of the source. Unless noted, the call rests on the fitted dose curve.
# Legend:
# [1] = Nuclear factor erythroid 2-related factor 2/antioxidant responsive element (Nrf2/ARE) small molecule agonists: qHTS cell viability counter screen in human keratinocytes (AID 1919968; active means well fitted curve in the direction sought with a large enough effect in the repeat runs; an effect the other way counts as inactive or inconclusive; further: nearly all actives have a fitted effect of over 55% in size)
# Procedure, shortened: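 CellTiter-Fluor fluorescence, read 1 h after reagent, gave viability in the same wells as the ARE-luciferase assay. KeratinoSens cells (1,500/well) had 23 h compound exposure at 37 C/5% CO2 following 5 h plating.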
# [2] = Nuclear factor erythroid 2-related factor 2/antioxidant responsive element (Nrf2/ARE) small molecule agonists: luciferase reporter gene qHTS assay in human keratinocytes (AID 1919969); further: nearly all actives have a fitted effect of over 35% in size; further: potency means the concentration at half of the fitted maximal effect
# [3] = target: Gonadotropin-releasing hormone receptor (Homo sapiens) (UniProt P30968); test: Human gonadotropin-releasing hormone receptor (GnRHR) small molecule agonists, calcium flux assay in GnRHR-HEK293 cells (AID 1920063); further: nearly all actives have a fitted effect of over 35% in size
# Procedure, shortened: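 Agonist mode: compounds at 15 concentrations, in triplicate, went onto calcium dye-loaded GnRHR-HEK293 cells. Intracellular calcium was then followed as 480/540 nm fluorescence at 1 s intervals over 3 min.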
# [4] = target: KiSS-1 receptor (Homo sapiens) (UniProt Q969F8); test: Human kisspeptin (KISS1R) small molecule agonists, calcium flux assay in KISS1R-HEK293 cells (AID 1920064; active means well fitted curve in the direction sought with a large enough effect in the repeat runs; an effect the other way counts as inactive or inconclusive)
# Procedure, shortened: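 Agonist mode: intracellular calcium rise tracked at 1 s intervals over 3 min (480/540 nm) immediately after compound addition to dye-loaded KISS1R-HEK293 stable cells. Each compound tested at 15 concentrations in triplicate.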
# [5] = G protein-coupled receptor (GPCR) small molecule agonists, calcium flux assay: HEK293 wild type cell line counter screen (AID 1920065)
# Procedure, shortened: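 Calcium flux counter screen: compound added in agonist mode at 15 concentrations in triplicate to dye-loaded parental HEK293 cells. Fluorescence (480/540) read kinetically for 3 min; ATP served as positive control.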
# [6] = p53 small molecule agonists, cell-based qHTS assay with human liver microsomes (AID 1963577);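 further: p53 response element beta-lactamase reporter cells with liver microsomes plus NADPH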
# Procedure, shortened: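 In this qHTS, p53 response-element beta-lactamase cells receive test compound together with a microsome/NADPH activating system (0.5 mg/mL final each) and are incubated 16 h at 37 C before LiveBLAzer fluorescence detection.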
# [7] = p53 small molecule agonists, cell-based qHTS assay with rat liver microsomes (AID 1963578)
# Procedure, shortened: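 Agonist mode in p53RE-bla reporter cells, with compounds co-incubated 16 h at 37 C alongside 0.5 mg/mL rat liver microsomes and 0.5 mg/mL NADPH (final), followed by a 2 h LiveBLAzer detection step.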
# [8] = p53 small molecule agonists, cell-based qHTS assay with human liver microsomes: qHTS cell viability counter screen (AID 1963579); further: nearly all actives have a fitted effect of over 45% in size
# Procedure, shortened: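 Metabolically activated exposure: compounds, human liver microsomes and NADPH (0.5 mg/mL final apiece) were added to p53RE-bla cells seeded 5 h earlier, left 16 h at 37 C, and then assessed for viability by CellTiter-Glo luminescence.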
# [9] = p53 small molecule agonists, cell-based qHTS assay with rat liver microsomes: qHTS cell viability counter screen (AID 1963580); further: nearly all actives have a fitted effect of over 45% in size
# Procedure, shortened: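 Rat liver microsome (0.5 mg/mL final) and NADPH (0.5 mg/mL final) co-incubation with compounds for 16 h at 37 C on HCT-116 p53RE-bla cells; cytotoxicity taken from intracellular ATP luminescence.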
# [10] = p53 small molecule agonists, cell-based qHTS assay: qHTS cell viability counter screen (AID 1963581); further: nearly all actives have a fitted effect of over 45% in size
# Procedure, shortened: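 Counter screen read by CellTiter-Glo luminescence (ATP content, 30 min at room temperature), run in the same wells as the beta-lactamase reporter read. HCT-116 p53RE-bla cells saw compounds for 16 h at 37 C.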
# [11] = p53 small molecule agonists, cell-based qHTS assay (AID 1963582; active means well fitted activation curve with a large enough effect in the signal ratio in the repeat runs, not every such curve was filed as active; the % refers to the signal ratio)
# Procedure, shortened: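 Read-out is beta-lactamase FRET fluorescence after 2 h at room temperature with LiveBLAzer B/G substrate. p53 response element-bla cells were treated 16 h at 37 C with compounds in DMSO, added 5 h after seeding.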
# [12] = target: 5-hydroxytryptamine receptor 2A (Homo sapiens) (UniProt P28223); test: 5-hydroxytryptamine receptor 2A (HTR2A) small molecule antagonists, cell-based qHTS assay (AID 1963586); further: nearly all actives have a fitted effect of over 45% in size; further: potency means the concentration at half of the fitted maximal effect
# Procedure, shortened: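 CHO cells stably expressing human HTR2A were plated for 18 h at 37 C, then loaded with calcium dye for 1 h. Compounds were preincubated 5 min at room temperature before DOI (4 nM solution) was added. Kinetic fluorescence was read for 3 min.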
# [13] = target: 5-hydroxytryptamine receptor 2A (Homo sapiens) (UniProt P28223); test: 5-hydroxytryptamine receptor 2A (HTR2A) small molecule agonists, cell-based qHTS assay (AID 1963587); further: nearly all actives have a fitted effect of over 30% in size
# Procedure, shortened: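 Kinetic calcium-flux fluorescence (2 min, 1 sec intervals) after compound addition in agonist mode. HTR2A-CHO cells were cultured 18 h, then dye-loaded 1 h at 37 C.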
# [14] = target: Muscarinic acetylcholine receptor M1 (Homo sapiens) (UniProt P11229); test: Cholinergic receptor muscarinic 1 (CHRM1) small molecule antagonists, cell-based qHTS assay (AID 1963588); further: nearly all actives have a fitted effect of over 40% in size
# Procedure, shortened: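 Compounds were tested at 15 concentrations in three independent runs. Dye-loaded CHRM1-CHO cells were exposed 5 min at room temperature before stimulation by acetylcholine added at 50nM. Intracellular calcium was read kinetically on FDSS for 3 min.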
# [15] = target: Muscarinic acetylcholine receptor M1 (Homo sapiens) (UniProt P11229); test: Cholinergic receptor muscarinic 1 (CHRM1) small molecule agonists, cell-based qHTS assay (AID 1963589); further: nearly all actives have a fitted effect of over 35% in size
# Procedure, shortened: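 Agonist-mode calcium-flux screen: compounds at 15 concentrations, three independent runs, were pin-transferred onto dye-loaded human CHRM1-CHO cells. Fluorescence was then recorded kinetically every second over minutes.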
# [16] = cAMP Responsive Elements (CRE) small molecule agonists, cell-based qHTS assay (AID 1963590); further: potency means the concentration at half of the fitted maximal effect
# Procedure, shortened: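 Agonist mode: compound added to CRE-bla HEK 293T cells (2,000/well, 18 h after plating) for 3 h at 37 C/5% CO2. Reporter activity detected via FRET beta-lactamase substrate, 2 h room-temperature loading.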
# [17] = cAMP Responsive Elements (CRE) small molecule antagonists, cell-based qHTS assay (AID 1963591; active means well fitted inhibition curve with a large enough effect in the signal ratio in the repeat runs, not every such curve was filed as active; the % refers to the signal ratio)
# Procedure, shortened: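 Antagonist mode: compounds are added alongside the adenylyl cyclase activator NKH477 (0.25 uM final) to CRE-bla HEK293T cells for 3 h. LiveBLAzer FRET substrate, 2 h at room temperature, reports bla expression.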
# [18] = target: Beta-2 adrenergic receptor (Homo sapiens) (UniProt P07550); test: Adrenergic beta2 receptor (ADRB2) small molecule antagonists, cell-based qHTS assay (AID 1963592); further: series mostly up to about 92 µM; nearly all actives have a fitted effect of over 50% in size
# Procedure, shortened: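 Assay format: CHO-ADRB2 cells, 18-20hr seeding at 37C/5% CO2, then compound plus 1nM isoproterenol agonist mix for 0.5hr RT. Homogeneous time-resolved fluorescence cAMP detection after 1hr, expressed as 665/615 nm ratio.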
# [19] = target: D(2) dopamine receptor (Homo sapiens) (UniProt P14416); test: Dopamine D2 receptor (DRD2) small molecule agonists, cell-based qHTS assay (AID 1963594); further: nearly all actives have a fitted effect of over 35% in size
# Procedure, shortened: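 cAMP accumulation in DRD2-HEK293 cells measured by HTRF after 1 h detection; compounds added 10 min before NKH477 (200nM […]) forskolin-analogue stimulation, 30 min at room temperature, with Ro20-1724 present at 0.1 mM final.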
# [20] = target: D(2) dopamine receptor (Homo sapiens) (UniProt P14416); test: Dopamine D2 receptor (DRD2) small molecule antagonists, cell-based qHTS assay (AID 1963595; active means well fitted inhibition curve with a large enough effect in the signal ratio in the repeat runs, with a control signal flat; the % refers to the signal ratio; further: potency means the concentration at half of the fitted maximal effect)
# Procedure, shortened: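 HEK293 cells stably expressing DRD2, preincubated with 0.1 mM Ro20-1724 and compounds 10 min, were stimulated with 200 nM NKH477 plus 12 nM quinpirole for 30 min at room temperature; cAMP measured by HTRF (665/620 nm).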
# Sequence of Beta-2 adrenergic receptor (Homo sapiens) (P07550 whole entry, looked up): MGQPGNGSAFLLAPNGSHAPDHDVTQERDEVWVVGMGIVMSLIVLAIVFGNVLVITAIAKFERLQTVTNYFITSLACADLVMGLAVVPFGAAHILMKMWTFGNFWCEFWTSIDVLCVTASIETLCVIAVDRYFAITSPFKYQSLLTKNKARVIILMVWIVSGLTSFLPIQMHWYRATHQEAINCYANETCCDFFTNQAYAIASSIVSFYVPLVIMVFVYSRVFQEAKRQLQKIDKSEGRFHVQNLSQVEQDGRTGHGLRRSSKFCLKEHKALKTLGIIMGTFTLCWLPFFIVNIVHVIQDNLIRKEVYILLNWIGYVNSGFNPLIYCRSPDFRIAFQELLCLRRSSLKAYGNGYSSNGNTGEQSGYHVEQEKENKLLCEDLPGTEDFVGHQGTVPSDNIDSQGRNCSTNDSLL
# Sequence of KiSS-1 receptor (Homo sapiens) (Q969F8 whole entry, looked up): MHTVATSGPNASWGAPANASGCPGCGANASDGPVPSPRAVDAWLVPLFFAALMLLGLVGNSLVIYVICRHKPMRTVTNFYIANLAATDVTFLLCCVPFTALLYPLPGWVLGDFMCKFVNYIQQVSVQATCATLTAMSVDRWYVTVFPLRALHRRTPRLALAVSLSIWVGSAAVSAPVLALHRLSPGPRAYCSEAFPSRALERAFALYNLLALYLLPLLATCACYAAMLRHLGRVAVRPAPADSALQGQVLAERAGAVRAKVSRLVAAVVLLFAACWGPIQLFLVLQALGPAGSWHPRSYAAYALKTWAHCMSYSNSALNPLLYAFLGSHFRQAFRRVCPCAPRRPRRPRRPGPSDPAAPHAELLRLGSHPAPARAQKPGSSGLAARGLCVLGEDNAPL
# Sequence of Gonadotropin-releasing hormone receptor (Homo sapiens) (P30968 whole entry, looked up): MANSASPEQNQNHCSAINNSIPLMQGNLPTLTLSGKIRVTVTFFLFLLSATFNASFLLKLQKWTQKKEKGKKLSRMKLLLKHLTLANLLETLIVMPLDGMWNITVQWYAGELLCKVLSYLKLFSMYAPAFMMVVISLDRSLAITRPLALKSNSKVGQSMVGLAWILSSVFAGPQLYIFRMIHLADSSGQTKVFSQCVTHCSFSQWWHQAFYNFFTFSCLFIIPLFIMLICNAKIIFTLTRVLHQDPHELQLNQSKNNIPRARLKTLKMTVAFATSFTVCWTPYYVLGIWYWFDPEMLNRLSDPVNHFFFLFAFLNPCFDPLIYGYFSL
# Sequence of D(2) dopamine receptor (Homo sapiens) (P14416 whole entry, looked up): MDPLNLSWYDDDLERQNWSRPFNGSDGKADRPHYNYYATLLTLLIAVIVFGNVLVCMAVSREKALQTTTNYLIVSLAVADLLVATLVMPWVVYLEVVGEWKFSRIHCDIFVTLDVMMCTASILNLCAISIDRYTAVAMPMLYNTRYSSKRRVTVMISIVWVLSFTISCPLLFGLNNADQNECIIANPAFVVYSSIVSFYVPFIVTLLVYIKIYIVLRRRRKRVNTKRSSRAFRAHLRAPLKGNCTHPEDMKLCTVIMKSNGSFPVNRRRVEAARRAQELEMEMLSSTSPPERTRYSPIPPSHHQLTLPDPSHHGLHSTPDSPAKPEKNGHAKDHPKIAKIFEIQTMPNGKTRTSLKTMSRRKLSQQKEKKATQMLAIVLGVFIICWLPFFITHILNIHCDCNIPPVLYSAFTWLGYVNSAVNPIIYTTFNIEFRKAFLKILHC
# Sequence of Muscarinic acetylcholine receptor M1 (Homo sapiens) (P11229 whole entry, looked up): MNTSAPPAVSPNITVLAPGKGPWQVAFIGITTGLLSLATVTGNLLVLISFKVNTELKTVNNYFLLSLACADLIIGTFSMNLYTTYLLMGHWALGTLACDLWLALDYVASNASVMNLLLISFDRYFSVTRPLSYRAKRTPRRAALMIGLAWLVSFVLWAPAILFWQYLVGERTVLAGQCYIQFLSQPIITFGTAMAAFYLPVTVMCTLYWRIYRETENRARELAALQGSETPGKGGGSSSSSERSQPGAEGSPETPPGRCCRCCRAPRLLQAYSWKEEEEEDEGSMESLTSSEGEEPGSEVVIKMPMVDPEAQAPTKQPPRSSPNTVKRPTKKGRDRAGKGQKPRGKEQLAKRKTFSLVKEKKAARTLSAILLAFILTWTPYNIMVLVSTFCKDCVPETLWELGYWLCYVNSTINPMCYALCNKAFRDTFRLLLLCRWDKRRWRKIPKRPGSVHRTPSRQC
# Sequence of 5-hydroxytryptamine receptor 2A (Homo sapiens) (P28223 whole entry, looked up): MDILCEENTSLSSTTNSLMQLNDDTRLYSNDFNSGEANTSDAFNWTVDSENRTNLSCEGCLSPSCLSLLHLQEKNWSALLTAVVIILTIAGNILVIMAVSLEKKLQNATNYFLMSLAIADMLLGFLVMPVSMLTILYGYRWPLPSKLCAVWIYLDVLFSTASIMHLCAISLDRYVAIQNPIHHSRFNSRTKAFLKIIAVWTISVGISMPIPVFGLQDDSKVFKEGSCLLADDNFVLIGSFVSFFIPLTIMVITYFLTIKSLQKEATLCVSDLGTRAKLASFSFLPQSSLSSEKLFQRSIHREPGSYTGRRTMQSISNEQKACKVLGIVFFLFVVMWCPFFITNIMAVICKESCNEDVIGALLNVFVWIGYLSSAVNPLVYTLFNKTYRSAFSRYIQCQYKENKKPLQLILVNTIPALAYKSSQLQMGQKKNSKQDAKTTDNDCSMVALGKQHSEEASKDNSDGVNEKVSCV
SMILES,Potency [1],Potency [2],Potency [3],Potency [4],Potency [5],Potency [6],Potency [7],Potency [8],Potency [9],Potency [10],Potency [11],Potency [12],Potency [13],Potency [14],Potency [15],Potency [16],Potency [17],Potency [18],Potency [19],Potency [20]
Cc1ccc(C=O)cc1,inactive,inactive,inactive,inactive,inactive,inactive,inactive,inactive,inactive,inactive,inactive,inactive,inactive,inactive,inactive,inactive,inactive,inactive,inactive,
CC(N)CN (stereo not drawn),inactive,inactive,inactive,inactive,inactive,inactive,inactive,inactive,inactive,inactive,inactive,inactive,inactive,inactive,inactive,inactive,inactive,inactive,inactive,inactive
Cc1cn([C@H]2C[C@H](F)[C@@H](CO)O2)c(=O)[nH]c1=O,inactive,inactive,inactive,inactive,inactive,inactive,inactive,inactive,inactive,inactive,inactive,inactive,inactive,inactive,inactive,inactive,inactive,inactive,inactive,inactive
CC1CCC(C(C)(C)O)CC1 (stereo not drawn),inactive,inactive,inactive,inactive,inactive,inactive,inactive,inactive,inactive,inactive,inactive,inactive,inactive,inactive,inactive,inactive,inactive,inactive,inactive,inactive
CC1=NN(c2ccc(S(=O)(=O)O)cc2)C(=O)C1,inactive,inactive,inactive,inactive,inactive,inactive,inactive,inactive,inactive,inactive,inactive,inactive,inactive,inactive,inactive,inactive,inactive,inactive,,inactive
Nc1ncnc2c1ncn2[C@@H]1O[C@H](COP(=O)(O)O)[C@@H](O)[C@H]1O,inactive,inactive,inactive,inactive,inactive,inactive,inactive,inactive,inactive,inactive,inactive,inactive,inactive,inactive,inactive,11.9 µM (active),inactive,inactive,,0.944 µM (active)
O=C(CCNNC(=O)c1ccncc1)NCc1ccccc1,inactive,inactive,inactive,inactive,inactive,inactive,inactive,inactive,inactive,inactive,inactive,inactive,inactive,inactive,inactive,inactive,inactive,inactive,inactive,
CCCC=O,inactive,inactive,inactive,inactive,inactive,inactive,inactive,inactive,inactive,inactive,inactive,inactive,inactive,inactive,inactive,inactive,inactive,inactive,inactive,
c1cnc2cc3c(cc2n1)C1CNCC3C1,inactive,inactive,inactive,inactive,inactive,inactive,inactive,inactive,inactive,inactive,inactive,inactive,inactive,inactive,inactive,inactive,inactive,inactive,inactive,inactive
CC[C@H](C)[C@@H](C(=O)O)n1sc2ccccc2c1=O,inactive,54.5 µM (active),inactive,inactive,inactive,inactive,inactive,inactive,inactive,inactive,inactive,inactive,inactive,inactive,inactive,inactive,inactive,inactive,inactive,
CCC(=O)OC,inactive,inactive,inactive,inactive,inactive,inactive,inactive,inactive,inactive,inactive,inactive,inactive,inactive,inactive,inactive,inactive,inactive,inactive,inactive,inactive
CC(C)OC(=O)CCCCC(=O)OC(C)C,inactive,inactive,inactive,inactive,inactive,inactive,inactive,inactive,inactive,inactive,inactive,inactive,inactive,inactive,inactive,inactive,inactive,inactive,inactive,inactive
O=C(CCCN1CCC(O)(c2cccc(C(F)(F)F)c2)CC1)c1ccc(F)cc1,inactive,inactive,inactive,inactive,inactive,inactive,inactive,inactive,inactive,inactive,inactive,0.365 µM (active),inactive,inactive,inactive,inactive,inactive,inactive,inactive,0.0042 µM (active)
CCN1CCC[C@H]1CNC(=O)c1c(O)c(Cl)cc(Cl)c1OC,inactive,inactive,inactive,inactive,inactive,inactive,inactive,inactive,inactive,inactive,inactive,18.3 µM (active),inactive,inactive,inactive,inactive,inactive,inactive,inactive,
C1CCCCC1,inactive,inactive,inactive,inactive,inactive,inactive,inactive,inactive,inactive,inactive,inactive,inactive,inactive,inactive,inactive,inactive,inactive,inactive,inactive,inactive
